Shown are actives, neighbours in structure and some others; about 2.8% of the full set was active somewhere.
PP1 inh: PP1-alpha (human) inhibition in PP5 counter-screen. purified PP1alpha, OMFP fluorescence. P62136. 320,000 compounds, 0.9% hits. inhibition, % at 6.7 µM;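 active = inhibition above the mean inhibition of all tested compounds plus 3 SD, computed separately for each screening campaign, cut at about 15% in these data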
SKKanGAS inh: SKKanGAS growth inhibition. S. pyogenes SKKanGAS, kanamycin growth, BacTiter-Glo, 6 h. inhibition, % at 7.5 µM. 300,000 compounds, 1.3% hits. AID 1662;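 active = mean replicate score, as percent of positive control median, at least 50; inconclusive = mean below 50 but one replicate at or above 50; inactive = mean and every replicate below 50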;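 also: strain carries kanamycin resistance gene driven by streptokinase promoter and grows in 40 µg/ml kanamycin; loss of luminescence reflects streptokinase promoter inhibition or plain growth inhibition; 0% = median of DMSO wells and 100% = positive control at its reference dose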
PP5 primary: PP5 (human) phosphatase inhibition. purified PP5c, OMFP substrate fluorescence. inhibition, % at 6.7 µM. 320,000 compounds, 0.18% hits. AID 1987;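 active = inhibition above the campaign's mean inhibition across all tested compounds plus 3 SD, cut at about 9.5% in these data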;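 also: 0% = DMSO only and 100% = 100 µM cantharidin control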
IDE cell inh: inhibitors of human insulin-degrading enzyme in cells. P14735. HEK cells, FAbetaB cleavage, fluorescence polarization. inhibition, % at 5.59 µM. 320,000 compounds, 0.41% hits;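 active = percent inhibition above the average of all tested compounds plus 3 SD, set per screening campaign, cut at about 16% in these data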;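 also: IDE supplied by intact live HEK cells; FP after avidin binding of uncleaved biotin substrate so inhibition keeps polarization high; 0% = DMSO wells and 100% = 60 µM reference IDE inhibitor Ii1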
IDE act: activators of human insulin-degrading enzyme in cells | P14735 | HEK cells, FAbeta-B cleavage, fluorescence polarization; 0% vehicle, 100% cell-free pure enzyme wells | activation, % at 5.96 µM | 340,000 compounds, 0.073% hits;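 active = activation above the mean of all tested compounds plus 3 SD, set per screening campaign, cut at about 17% in these data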
Granule exo inh: blocks lytic granule exocytosis. TALL-104 LAMP-1 surface exposure, flow cytometry; cells stimulated with thapsigargin and PMA. inhibition, % at 10 µM. 360,000 compounds, 0.66% hits. AID 651702;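 active = inhibition above about 55%, limit read from the data; inconclusive = no clear call, values can overlap the other calls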
PP1 confirm: human PP1 phosphatase inhibition, confirmation | 1,900 compounds, 52% hits | shares compounds with PP1 inh | purified PP1alpha, OMFP substrate fluorescence | inhibition, % at 6.7 µM;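 active = mean PP1 inhibition above a set limit taken from the earlier primary screen, cut at about 15% in these data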
PP5 inh counter: inhibits human PP5 phosphatase in PP1 counter-screen | inhibition, % at 6.7 µM | 1,900 compounds, 4% hits | shares compounds with PP1 inh | AID 2360 | purified PP5c, OMFP fluorescence;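 active = mean PP5 inhibition over triplicate wells above about 9.5% taken from the earlier PP1 screen, limit read from the data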
* = called active by the depositor; ? = inconclusive; . = no result shown.

SMILES	PP1 inh	SKKanGAS inh	PP5 primary	IDE cell inh	IDE act	Granule exo inh	PP1 confirm	PP5 inh counter
CN(C)C(=S)SCCn1c(N)nc(N(C)C)nc1=O	2.1	-0.8	2.9	6.5	0.6	-0.5	.	.
CC(C)N1CCSC1=S	.	.	.	.	2.7	1.6	.	.
CC1=C(C(=O)OCc2ccccc2)C(c2ccc(-c3ccccc3)cc2)NC(=O)N1CCCCCC(=O)O (stereo not given)	18.9*	.	-0.7	1.4	1.2	-1.5	3.2	-3.6
CC(C)c1ccc(NC(=O)N2CCc3ccccc3C2)cc1	-0.6	-8.9	-0.4	1.3	4.0	-0.6	.	.
COc1cc(/C=C/C=C2/CC/C(=C/C=C/c3ccc(O)c(OC)c3)C2=O)ccc1O	.	.	.	.	-8.4	26.1	.	.
O=C(Nc1ccc(Br)cc1)c1ccc(N2C(=O)C3CC=C(Cl)CC3C2=O)cc1 (stereo not given)	26.5*	-3.8	2.7	-3.7	3.8	-4.2	25.6*	-3.2
S=C(NCCSCc1c(Cl)cccc1Cl)Nc1ccccc1	-5.3	.	0.3	-2.9	3.6	-1.5	.	.
O=C(C[C@H]1C[C@@H]2c3cc(NS(=O)(=O)c4ccccc4)ccc3O[C@@H]2[C@H](CO)O1)N1CCOCC1	.	.	.	.	.	4.1	.	.
C[C@]12C=CC(=O)C=C1CC[C@@H]1C2=CC[C@]2(C)[C@@H](C(=O)CN3CCN(c4cc(N5CCCC5)nc(N5CCCC5)n4)CC3)CC[C@@H]12	26.0*	21.8	13.1*	-1.3	-0.3	2.8	50.0*	25.1*
O=c1cc(-c2ccccc2)cc(-c2ccccc2)n1CCCO	19.1*	-2.0	-9.7	1.8	2.6	-0.3	-4.2	-6.6
CCN(CC)S(=O)(=O)c1ccc(Cl)c(NC(=O)COC(=O)/C=C/c2ccc(O)c(OC)c2)c1	2.3	6.1	6.1	6.2	0.0	-0.4	.	.
COc1ccc(CCC(=O)OCC(=O)NC2CCCC2)cc1OC	.	.	.	.	.	-1.6	.	.
COc1cccc(C2C(C#N)=C(N)N(N(C)C)C3=C2C(=O)CC(C)(C)C3)c1OC (stereo not given)	-0.5	1.1	1.6	4.2	-0.8	2.2	.	.
COc1cc(C(=O)Nc2cc(-c3ccccc3)[nH]n2)cc(OC)c1OC	19.8*	-0.4	2.3	-3.9	-6.2	-0.3	17.4*	-3.3
COc1ccccc1NC(=O)COC(=O)C1=NN(c2ccccc2)C(=O)CC1	.	.	.	8.4	2.2	-19.9	.	.
CN(C(=O)CCNC(=O)Cn1cnc2ccccc2c1=O)c1ccccc1F	-0.4	0.4	-0.2	-5.4	4.2	-10.1	.	.
CCOC(=O)C1=C(C)N=c2s/c(=C\c3ccc(OCC(=O)O)cc3)c(=O)n2C1c1ccc(Cl)cc1 (stereo not given)	.	25.5	.	.	-9.1	-2.6	.	.
Cc1ccc(-c2cc(C(=O)NCCCn3ccnc3)c3cc(Br)ccc3n2)o1	31.6*	.	0.4	3.4	3.3	-0.7	-8.4	-5.6
COc1ccc(/C=C2/SC(=S)N(NS(=O)(=O)c3ccccc3)C2=O)cc1	1.1	20.2	1.8	-3.0	3.8	33.5	.	.
Cc1ccc(C)c(S(=O)(=O)N2CCC(c3nc4c(nnn4Cc4ccc(F)cc4)c(=O)[nH]3)CC2)c1	18.2*	.	4.0	-0.6	0.9	0.8	6.6	1.0
COc1ccc(NC(=O)NNC(=O)C(O)(c2ccccc2)c2ccccc2)cc1	21.4*	-4.5	-1.8	1.6	-5.6	22.0	0.6	-3.2
CCN1C(=O)[C@H]2[C@@H](c3ccc(-c4cccc(Cl)c4)c(OC)c3)N3CCCC[C@@]3(C(=O)OC)[C@H]2C1=O	.	.	.	2.6	-3.2	-1.0	.	.
Cc1cc(/C=C2\SC(=Nc3ccccc3)NC2=O)c(C)n1-c1ccc(S(N)(=O)=O)cc1	18.2*	72.2*	3.9	6.3	-1.5	-0.7	7.1	0.1
Cc1ccccc1NC1=NC(C)(C)N=C(N)N1	-3.5	-0.7	1.3	-0.1	5.6	3.8	.	.
CN1C(C(=O)NCCc2cccs2)CC2Cn3c(nc4cc(Cl)c(Cl)cc43)C21 (stereo not given)	-4.9	12.7	-0.2	-1.4	-1.2	17.4	.	.
SMILES	PP1 inh	SKKanGAS inh	PP5 primary	IDE cell inh	IDE act	Granule exo inh	PP1 confirm	PP5 inh counter
N#Cc1c(-c2ccco2)cc(-c2ccccn2)nc1N	26.7*	28.7	1.6	11.1	1.9	-1.5	7.1	-0.1
CC(=O)c1ccc2c(c1)C1C=CCC1C(c1ccncc1)N2 (stereo not given)	2.5	0.7	2.0	4.2	3.7	-0.1	.	.
O=C(Nc1nnc(-c2ccc(Cl)cc2)o1)NC1CCCCC1	-0.3	9.5	0.8	3.0	3.2	-1.0	.	.
Cc1cc(C)c(C(=O)c2ccccc2C(=O)O)c(C)c1	.	.	.	.	.	-7.2	.	.
COc1cnc(-c2ccccn2)nc1Oc1c(C)cccc1C	18.8*	56.8*	1.1	-0.9	-0.1	1.3	25.2*	-1.7
COC(=O)C1=COC(C)C2CN3CCc4c([nH]c5ccccc45)C3CC12 (stereo not given)	19.8*	2.1	5.4	0.2	3.8	-0.6	-3.4	18.4*
CCN1C/C(=C/c2ccc(OC)c(O)c2)C(=O)/C(=C/c2ccc(OC)c(O)c2)C1	2.7	0.6	0.3	-1.5	2.4	0.0	.	.
Nc1cc(S(=O)(=O)N2CCOCC2)ccc1N1CCCCC1	.	.	.	3.8	-5.8	6.4	.	.
O=C(NC(C(=O)N/N=C/c1cc([N+](=O)[O-])ccc1O)c1n[nH]c(=O)c2ccccc12)c1ccccc1 (stereo not given)	26.6*	87.2*	3.8	-4.8	1.0	9.7	17.9*	1.0
NC(=O)NCCC1=CCCCC1	1.0	4.0	2.4	2.4	-0.6	0.2	.	.
CC(C)(C)C(=O)Nc1cccc(-c2nc3ccccc3[nH]2)c1	23.1*	-5.8	1.1	7.3	1.2	-4.1	-1.0	-3.4
CCc1nccn1-c1cc(C(C)(C)C)nc2c(-c3ccc(Cl)cc3)cnn12	-6.1	7.6	1.1	-5.2	5.5	-9.8	.	.
CC(C)=CCc1c(O)cc2oc3c(CC=C(C)C)c(O)c(O)c(CC=C(C)C)c3c(=O)c2c1O	38.9*	100.8*	3.8	2.9	1.9	4.3	33.4*	0.2
O=C(Nc1ccc(N2CCCC2)cc1)c1ccccc1[N+](=O)[O-]	19.0*	0.1	1.3	6.7	4.9	0.8	-4.4	-2.5
Cc1nc(Nc2cnc(/C=C/c3cc(C(=O)Nc4cccc(C(F)(F)F)c4)ccc3C)cn2)cc(N2CCNCC2)n1	22.8*	72.3*	2.0	3.7	.	.	-6.4	-2.0
COc1ccc2c(Cl)c(C(=O)NCCCn3ccnc3)sc2c1Cl	18.4*	-9.6	-3.0	3.5	0.0	1.2	2.6	-4.0
COc1ccc(CCNc2nc(-c3ccccn3)cs2)cc1OC	46.8*	74.6*	3.2	4.5	0.3	-3.5	41.2*	-5.0
CC12CCC(=O)N1C(C(=O)NCc1ccc(Cl)cc1Cl)CS2 (stereo not given)	-3.0	-0.6	-0.1	2.8	-0.1	-10.4	.	.
